Data as given in PubChem BioAssay.
The source made the active and inactive calls. Unless noted, the rule behind the calls is not given here.

Assays:
[1] = compounds binding Alexa647 anti-His antibody – biochemical, small-molecule microarray, 635 nm fluorescence, artefact control for SMM control protein annotation, primary screen (AID 1128); conditions: higher = more signal;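 note: score merges feature fluorescence with signal-to-noise for each printed compound spot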
[2] = system: Human papillomavirus type 1a E7 protein (residues 1-88); assay: HPV1a E7 small-molecule binders, primary screen, biochemical, small-molecule microarray, residues 1-88, 635 nm (AID 1129); conditions: small-molecule microarray binding, fluorescence 635 nm; higher = more signal
[3] = molecular target: Focal adhesion kinase 1 (Homo sapiens) (UniProt Q05397); assay: PTK2 protein binding on printed compound slides – biochemical, small-molecule microarray, 635/667 nm fluorescence, BSA, DTT, primary screen (AID 1130); conditions: 635 nm fluorescence, higher = more signal;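 note: composite of spot emission at 667 nm and signal to noise over triplicate slides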
[4] = system: Fibrinogen (Alexa647-labelled); assay: Alexa647-fibrinogen binding to printed small molecules – biochemical, small-molecule microarray, 635/667 nm fluorescence, artefact control for SMM control-protein annotation, profiling panel (AID 1131); conditions: fibrinogen-A647 binding fluorescence, higher = more signal;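 note: z-score merges 667 nm fluorescence with per-spot signal-to-noise over triplicate slides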
[5] = molecular target: Follistatin (Homo sapiens) (UniProt P19883); assay: FST protein binding to printed compounds – biochemical, small-molecule microarray, 635/667 nm fluorescence, primary screen (AID 1132); conditions: 635 nm fluorescence, higher = more signal
[6] = molecular target: Fibroblast growth factor 2 (Homo sapiens) (UniProt P09038); assay: basic fibroblast growth factor binding to printed compounds – biochemical, small-molecule microarray, 635/667 nm fluorescence, primary screen (AID 1133); conditions: FGF2, fluorescence 635/667, higher = more signal
[7] = JC-1 mitochondrial potential readout, lung cancer cells – cell-based, A549, JC-1 fluorescence, basal, 24 h, 100 nL, profiling panel (AID 1138); conditions: higher = more signal;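 note: A549 lung adenocarcinoma cells under basal conditions with no added stimulus; test concentration not given here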
Lefty1 = Lefty1 protein binding to printed compounds – biochemical, small-molecule microarray, 635/667 nm fluorescence, primary screen (AID 1139); conditions: fluorescence 635/667, higher = more signal
[8] = system: wheat germ agglutinin (Triticum aestivum), Alexa647-labelled; assay: Alexa647-WGA lectin binding to printed small molecules – biochemical, small-molecule microarray, 635/667 nm fluorescence, artefact control for SMM control-protein annotation, profiling panel (AID 1140); conditions: WGA-A647 binding, 635 nm fluorescence, higher = more signal;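 note: score merges 667 nm feature emission with signal to noise over triplicate slides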
[9] = molecular target: Luciferin 4-monooxygenase (Photinus pyralis) (UniProt P08659); assay: inhibition of purified Photinus pyralis luciferase – biochemical, luminescence, purified enzyme, 2006 set, primary screen (AID 1141); conditions: purified firefly luciferase, SteadyGlo luminescence, 30 min; higher = more signal, called active from +8 up or from −8 down;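 note: cell-free assay with purified firefly luciferase at 100 ng per well in PBS; test concentration not given here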
[10] = system: Wnt5a (protein binding on small-molecule microarray); assay: small molecules binding Wnt5a protein – biophysical, small-molecule microarray, 635/667 nm fluorescence, primary screen (AID 1142); conditions: 635 nm fluorescence, higher = more signal;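 note: fluorescence read at 667 nm with signal to noise per printed feature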
[11] = ATP-based viability of Huh7 replicon cells – cell-based, CellTiter-Glo luminescence, basal, 48 h, cytotoxicity control for HCV replication inhibitor project, primary screen (AID 1143); conditions: higher = more signal, called active from +8 up or from −8 down;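 note: Huh7 hepatoma cells carrying a hepatitis C replication reporter with no stimulus; test concentration not given here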
[12] = Pseudomonas biofilm growth suppression – PAO1 strain, BacTiter-Glo luminescence, LB-PBS, primary screen (AID 1144); conditions: P. aeruginosa PAO1 biofilm, 12 h, higher = more signal
[13] = basal CRE-LacZ reporter activity in PC12 – cell-based, unstimulated, primary screen (AID 1145); conditions: no forskolin, luminescence, 4.5 h, higher = more signal, called active from +8 up or from −8 down
[14] = forskolin-driven CRE-LacZ activity in PC12 – cell-based, CRE-LacZ reporter, forskolin-stimulated, primary screen (AID 1146); conditions: luminescence, 4.5 h, higher = more signal, called active from +8 up or from −8 down;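 note: PC12 cells with 6xCRE LacZ reporter stimulated by forskolin 10 µM; beta-galactosidase reporter signal reflecting CREB driven transcription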
[15] = molecular target: Streptavidin (Streptomyces avidinii) (UniProt P22629); assay: compounds binding control protein streptavidin – biophysical, small-molecule microarray, 635/667 nm fluorescence, artefact control for SMM compound annotation, primary screen (AID 1147); conditions: higher = more signal;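 note: signal reflects streptavidin binding to arrayed compounds as a control protein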
[16] = probe aInhba binding on compound microarray – biochemical, small-molecule microarray, 635/667 nm fluorescence, primary screen (AID 1148); conditions: higher = more signal;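 note: score merges 667nm spot fluorescence with signal-to-noise for antibody binding to printed compounds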
Torsin-1A (Homo sapiens) [17] = molecular target: Torsin-1A (Homo sapiens) (UniProt O14656); assay: TOR1A wild-type binding on microarray – cell lysate, small-molecule microarray, lysate, 635/667 nm, primary screen (AID 1149); conditions: COS7 hTOR1A-WT lysate, 635 nm fluorescence, higher = more signal
Torsin-1A (Homo sapiens) [18] = molecular target: Torsin-1A (Homo sapiens) (UniProt O14656); assay: torsin A mutant lysate binding on microarrays – cell lysate, small-molecule microarray, COS7 lysate, 635/667 nm fluorescence, primary screen (AID 1150); conditions: COS7 hTOR1A mutant lysate, 635 nm fluorescence, higher = more signal;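 note: score pools 667 nm emission and signal to noise measuring lysate protein binding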
[19] = system: Sonic hedgehog protein (Shh); assay: Sonic hedgehog microarray binding compounds – biochemical, small-molecule microarray, 635/667 nm fluorescence, primary screen (AID 1151); conditions: 635 nm fluorescence, higher = more signal;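 note: Shh protein binding to compounds spotted on small-molecule microarray slides; score combines spot fluorescence intensity with signal-to-noise across triplicate slides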

Sequence of Luciferin 4-monooxygenase (Photinus pyralis) (P08659 whole entry, looked up): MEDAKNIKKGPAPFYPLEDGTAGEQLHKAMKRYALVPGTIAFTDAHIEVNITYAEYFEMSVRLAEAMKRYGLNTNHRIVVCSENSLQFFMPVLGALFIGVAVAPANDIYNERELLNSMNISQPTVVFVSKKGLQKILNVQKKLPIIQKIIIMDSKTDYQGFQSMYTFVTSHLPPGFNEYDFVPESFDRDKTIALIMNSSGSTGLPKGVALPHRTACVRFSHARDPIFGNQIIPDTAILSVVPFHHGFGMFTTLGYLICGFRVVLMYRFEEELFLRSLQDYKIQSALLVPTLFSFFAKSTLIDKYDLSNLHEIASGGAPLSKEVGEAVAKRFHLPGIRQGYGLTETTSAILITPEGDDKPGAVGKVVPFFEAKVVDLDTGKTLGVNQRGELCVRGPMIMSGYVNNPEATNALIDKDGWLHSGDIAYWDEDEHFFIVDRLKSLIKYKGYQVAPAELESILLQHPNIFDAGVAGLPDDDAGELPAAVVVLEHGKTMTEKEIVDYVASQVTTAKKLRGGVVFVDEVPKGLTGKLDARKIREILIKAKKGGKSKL
Sequence of Follistatin (Homo sapiens) (P19883 whole entry, looked up): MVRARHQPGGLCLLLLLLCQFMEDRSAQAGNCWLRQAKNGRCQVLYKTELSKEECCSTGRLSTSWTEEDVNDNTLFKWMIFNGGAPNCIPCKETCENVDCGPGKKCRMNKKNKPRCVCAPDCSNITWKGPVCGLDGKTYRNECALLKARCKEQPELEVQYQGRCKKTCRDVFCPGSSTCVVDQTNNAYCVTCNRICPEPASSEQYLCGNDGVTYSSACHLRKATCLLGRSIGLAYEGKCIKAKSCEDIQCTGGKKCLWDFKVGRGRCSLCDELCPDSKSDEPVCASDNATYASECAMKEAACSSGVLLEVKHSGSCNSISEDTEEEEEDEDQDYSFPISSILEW
Sequence of Fibroblast growth factor 2 (Homo sapiens) (P09038 whole entry, looked up): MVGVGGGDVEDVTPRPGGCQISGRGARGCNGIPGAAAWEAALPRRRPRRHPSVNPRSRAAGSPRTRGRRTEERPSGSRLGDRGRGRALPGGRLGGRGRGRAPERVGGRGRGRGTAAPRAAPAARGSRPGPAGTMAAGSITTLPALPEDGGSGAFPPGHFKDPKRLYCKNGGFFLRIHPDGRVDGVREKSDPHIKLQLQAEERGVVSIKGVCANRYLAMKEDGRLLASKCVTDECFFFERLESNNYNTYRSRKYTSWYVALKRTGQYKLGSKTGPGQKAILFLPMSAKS
Sequence of Streptavidin (Streptomyces avidinii) (P22629 whole entry, looked up): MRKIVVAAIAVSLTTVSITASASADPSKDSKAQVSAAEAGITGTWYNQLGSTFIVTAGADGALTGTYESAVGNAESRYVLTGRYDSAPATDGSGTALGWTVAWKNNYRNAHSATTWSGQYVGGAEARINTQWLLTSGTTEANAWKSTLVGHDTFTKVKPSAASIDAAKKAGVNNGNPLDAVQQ
Sequence of Focal adhesion kinase 1 (Homo sapiens) (Q05397 whole entry, looked up): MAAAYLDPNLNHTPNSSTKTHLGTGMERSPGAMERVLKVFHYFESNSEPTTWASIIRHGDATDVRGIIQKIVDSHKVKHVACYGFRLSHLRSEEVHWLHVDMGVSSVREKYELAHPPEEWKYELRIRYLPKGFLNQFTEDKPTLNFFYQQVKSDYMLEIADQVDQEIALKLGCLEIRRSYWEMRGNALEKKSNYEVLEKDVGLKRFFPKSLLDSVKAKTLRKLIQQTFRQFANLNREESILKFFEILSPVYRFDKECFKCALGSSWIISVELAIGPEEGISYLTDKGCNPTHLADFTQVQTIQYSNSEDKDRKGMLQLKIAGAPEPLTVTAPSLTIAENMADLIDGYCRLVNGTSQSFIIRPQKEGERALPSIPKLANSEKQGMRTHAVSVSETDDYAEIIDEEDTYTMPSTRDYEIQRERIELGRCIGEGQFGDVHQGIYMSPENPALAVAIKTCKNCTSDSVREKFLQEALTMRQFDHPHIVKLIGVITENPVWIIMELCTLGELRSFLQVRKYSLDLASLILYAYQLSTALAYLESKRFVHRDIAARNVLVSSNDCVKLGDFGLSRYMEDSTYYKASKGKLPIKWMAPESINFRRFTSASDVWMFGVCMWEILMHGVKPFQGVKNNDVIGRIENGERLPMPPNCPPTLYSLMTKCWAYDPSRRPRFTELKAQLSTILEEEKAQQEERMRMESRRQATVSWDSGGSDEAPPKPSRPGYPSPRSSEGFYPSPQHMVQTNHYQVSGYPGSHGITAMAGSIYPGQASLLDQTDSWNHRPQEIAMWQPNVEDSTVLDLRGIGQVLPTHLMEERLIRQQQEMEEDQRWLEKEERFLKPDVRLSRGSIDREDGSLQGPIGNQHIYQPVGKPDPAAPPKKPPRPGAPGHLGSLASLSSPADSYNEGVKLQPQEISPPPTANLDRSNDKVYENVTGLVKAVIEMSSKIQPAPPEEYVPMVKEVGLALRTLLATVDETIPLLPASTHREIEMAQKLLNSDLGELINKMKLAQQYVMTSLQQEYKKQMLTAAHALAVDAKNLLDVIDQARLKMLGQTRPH
Sequence of Torsin-1A (Homo sapiens) (O14656 whole entry, looked up): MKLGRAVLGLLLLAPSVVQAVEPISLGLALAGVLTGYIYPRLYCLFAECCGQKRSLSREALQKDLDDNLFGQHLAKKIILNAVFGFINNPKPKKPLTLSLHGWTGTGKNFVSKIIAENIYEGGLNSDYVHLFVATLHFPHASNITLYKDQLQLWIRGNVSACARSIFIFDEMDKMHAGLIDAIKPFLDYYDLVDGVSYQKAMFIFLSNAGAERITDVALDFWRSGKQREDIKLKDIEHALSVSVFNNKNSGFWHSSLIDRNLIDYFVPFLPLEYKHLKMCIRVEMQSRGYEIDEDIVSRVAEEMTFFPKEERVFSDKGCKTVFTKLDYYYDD

| Structure (SMILES) | composite z-score [1] | composite z-score [2] | composite z-score [3] | composite z-score [4] | composite z-score [5] | composite z-score [6] | z-score [7] | composite z-score (Lefty1) | composite z-score [8] | z-score [9] | composite z-score [10] | z-score [11] | z-score [12] | z-score [13] | z-score [14] | composite z-score [15] | composite z-score [16] | composite z-score (Torsin-1A (Homo sapiens) [17]) | composite z-score (Torsin-1A (Homo sapiens) [18]) | composite z-score [19] |
| --- | --- | --- | --- | --- | --- | --- | --- | --- | --- | --- | --- | --- | --- | --- | --- | --- | --- | --- | --- | --- |
| CC(CCN1CCc2nc(-c3ccccc3)c(-c3ccccc3)cc2C1)=NOC[C@@H](O)[C@H]1O[C@@H]2OC(C)(C)O[C@@H]2[C@H]1O | 0.107 | 0.94 | 0.182 | 0.925 | 0.521 | 0.409 | 2.07 | 1.07 | 0.393 | -0.116 (inactive) | 0.19 | -0.875 (inactive) | 0.306 (inactive) | 2.25 (inactive) | -0.311 (inactive) | 0.687 | -0.0589 | 0.648 | 0.587 | 1.09 |
| C[C@H]1Cc2c(COc3ccccc3)nc3c(c2CO1)CN(CCOc1ccccc1)CC3 | 1.07 | 0.804 | 0.673 | 0.702 | 1.18 | 0.537 | 4.09 | 1.13 | 0.346 | -1.19 (inactive) | 0.0543 | -0.491 (inactive) | -1.96 (inactive) | 3.54 (inactive) | -0.632 (inactive) | 0.426 | -0.157 | 0.53 | 0.217 | 1.21 |
| O=c1n(-c2ccccc2)c(=O)n2n1CC[C@@H]1C(=NOCc3ccccc3)[C@H]3O[C@H]3[C@@H](O)[C@@H]12 | 0.103 | -0.0945 | 0.0844 | -0.468 | 0.265 | 0.373 | 0.397 | 0.293 | 0.0398 | 0.0189 (inactive) | 0.18 | 0.492 (inactive) | 0.251 (inactive) | -0.385 (inactive) | -0.314 (inactive) | -0.445 | -0.0695 | -0.614 | -0.315 | -0.0835 |
| CC(C)=CCCC(C)=CCON=C1C[C@@H](O)[C@@H](O)[C@@H]2[C@@H]3C(=O)N(C[C@@H]4CCCO4)C(=O)[C@@H]3CC[C@H]12 | 1.39 | 1.13 | 0.349 | 0.499 | 1.13 | 0.945 | -0.773 | 1.24 | 0.572 | 0.217 (inactive) | 0.24 | -0.296 (inactive) | 0.175 (inactive) | -0.384 (inactive) | 0.174 (inactive) | 0.707 | -0.162 | 1.4 | 1.33 | 1.67 |
| O=C1C2=CC[C@H]3C(=O)N(c4cccc(Oc5ccccc5)c4)C(=O)[C@H]3[C@H]2[C@H](O)[C@@H]2O[C@H]12 | 0.703 | 0.185 | -0.0765 | -0.156 | 0.916 | 0.425 | -0.633 | 0.755 | 0.0467 | -1.27 (inactive) | 0.0049 | -6.01 (inactive) | 0.478 (inactive) | 0.699 (inactive) | 19.7 (active) | 0.284 | -0.239 | 0.181 | -0.111 | 0.264 |
| CO[C@H]1COC(=O)CCC[C@@H](C)[C@H](OC)COC(=O)[C@@H](C)NC(=O)CC=C[C@@H]1C | -0.132 | -1.12 | -0.154 | -0.737 | 1.12 | 1.17 | -0.716 | 1.42 | -0.878 | 0.624 (inactive) | -0.183 | -2.74 (inactive) | -0.231 (inactive) | -0.58 (inactive) | -0.041 (inactive) | -0.429 | -0.152 | 2.63 | 1.5 | 2.1 |
| CO[C@H]1COC(=O)CC=C[C@H](C)[C@@H](OC)COC(=O)[C@@H](C)NC(=O)CC=C[C@@H]1C | 0.437 | -1.32 | -0.535 | -1.31 | 1.45 | 1.1 | -1.05 | 1.47 | 0.0216 | 0.674 (inactive) | 0.0073 | -1.42 (inactive) | -1.15 (inactive) | -0.0824 (inactive) | 0.123 (inactive) | -0.343 | -0.233 | 3.05 | 2.16 | 2.14 |
| CCN1C(=O)[C@H]2[C@H]3[C@H](O)[C@H](O)CC(=NO[C@@H](C)c4cn([C@H](CO)Cc5ccccc5)nn4)[C@@H]3CC[C@H]2C1=O | 3.32 | 1.11 | -0.0643 | 0.752 | 0.579 | 0.894 | -0.719 | 0.926 | 1.05 | 0.465 (inactive) | 0.283 | -0.0863 (inactive) | 0.451 (inactive) | 0.727 (inactive) | 0.511 (inactive) | -0.138 | 0.0051 | 0.651 | 0.435 | 0.486 |
| CON=C[C@@H](NS(=O)(=O)c1ccc(C)cc1)[C@H](C)C=CCC(=O)OC | 0.4 | -1.15 | 0.438 | -0.717 | 0.718 | 0.747 | 0.764 | 0.585 | -0.35 | -0.42 (inactive) | 0.0181 | 0.319 (inactive) | -0.357 (inactive) | 0.173 (inactive) | -0.196 (inactive) | 0.188 | -0.128 | 0.379 | -0.199 | 0.779 |
| C#CCCCON=C1C[C@@H](O)[C@@H](O)[C@@H]2[C@@H]3C(=O)N(c4cccc(Oc5ccccc5)c4)C(=O)[C@@H]3CC[C@H]12 | 0.247 | -0.936 | -0.427 | -1.13 | -0.446 | -0.455 | 0.8 | -0.275 | 0.272 | 0.134 (inactive) | -0.591 | -0.593 (inactive) | 0.0591 (inactive) | -0.57 (inactive) | -0.236 (inactive) | -0.77 | -0.191 | 0.32 | 0.855 | -1.01 |
